# Data: PubChem BioAssay (NCI)
# This is part of a sample that, as a whole, favours compounds with a hit. Of some 83,000 tested, about 20% had one in any assay.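 Cell lines were cultured in 96-well plates, exposed to a single compound concentration, and assessed for percent growth 48 hours later.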 Values without a mark were called inactive. The source made the active and inactive calls. The calls were made as follows: active = growth percent below 10; inactive = the rest.
# What was measured:
# Experiment in all cases: NCI-60 one-dose screen, 48 h (100 = growth as untreated, 0 = no growth, -100 = all killed)
# Settings in all cases: 10 µM unless noted
# HCT-15 colon = system: HCT-15 colon
# HT29 colon = system: HT29 colon
# SNB-75 CNS = system: SNB-75 CNS
# U251 CNS = system: U251 CNS
# PC-3 prostate = system: PC-3 prostate
# SK-MEL-5 melanoma = system: SK-MEL-5 melanoma
# UACC-62 melanoma = system: UACC-62 melanoma
# LOX IMVI melanoma = system: LOX IMVI melanoma
# SK-MEL-28 melanoma = system: SK-MEL-28 melanoma
# SK-MEL-2 melanoma = system: SK-MEL-2 melanoma
# SN12C renal = system: SN12C renal
# UO-31 renal = system: UO-31 renal
# ACHN renal = system: ACHN renal
# CAKI-1 renal = system: CAKI-1 renal
# A498 renal = system: A498 renal
# CCRF-CEM leukemia = system: CCRF-CEM leukemia
# MOLT-4 leukemia = system: MOLT-4 leukemia
# TK-10 renal = system: TK-10 renal
# SNB-19 CNS = system: SNB-19 CNS
# EKVX NSCLC = system: EKVX NSCLC
Structure (SMILES),growth (HCT-15 colon),growth (HT29 colon),growth (SNB-75 CNS),growth (U251 CNS),growth (PC-3 prostate),growth (SK-MEL-5 melanoma),growth (UACC-62 melanoma),growth (LOX IMVI melanoma),growth (SK-MEL-28 melanoma),growth (SK-MEL-2 melanoma),growth (SN12C renal),growth (UO-31 renal),growth (ACHN renal),growth (CAKI-1 renal),growth (A498 renal),growth (CCRF-CEM leukemia),growth (MOLT-4 leukemia),growth (TK-10 renal),growth (SNB-19 CNS) [%],growth (EKVX NSCLC)
COc1ccc(-c2cn[nH]c2-c2cc(OC)c3c(c2)OCO3)cc1,18.6%,5.01% (active),-12.9% (active),9.27% (active),11.1%,32%,15.8%,22.8%,39.4%,-9.32% (active),34%,27.8%,39.5%,24.9%,-18.8% (active),2.12% (active),3.98% (active),–,–,–
CC(C)C[C@H](NC(=O)[C@H](Cc1ccccc1)n1ccc(N2CCCCC2)cc1=O)B(O)O,28.3%,0.204% (active),4.25% (active),18.1%,27.7%,-25.2% (active),-12.5% (active),-72.1% (active),28.6%,2.84% (active),26.7%,-37.2% (active),16.1%,–,-24.6% (active),1.97% (active),-2.84% (active),16.9%,–,–
COc1cccc(/C=C2\SC(N3CCN(c4ccccn4)CC3)=NC2=O)c1,105%,84.7%,102%,105%,88.9%,97.1%,95.9%,94.7%,110%,86.9%,102%,84.5%,104%,–,–,63.4%,90.4%,90.9%,–,–
Cc1cc(NC(=O)COC(=O)c2sc3cc(F)ccc3c2Cl)no1,–,114%,104%,106%,101%,110%,90.2%,103%,121%,44.8%,107%,39.2%,106%,110%,103%,66.9%,108%,125%,103,105%
CCCCCCCCCN1C(=O)/C(=c2\sc3n(c2=O)C2C(NN=3)N(CC)C(=O)N2CC)c2ccccc21 (centres undefined),73%,7.96% (active),-14.4% (active),25.1%,34.3%,72.9%,23.7%,19.4%,41.3%,76.2%,66.3%,53.4%,59%,34.8%,18.8%,–,99.7%,71.1%,–,69.1%
COc1cccc(/C=C/c2c(C(=O)O)cccc2[N+](=O)[O-])c1OC,103%,104%,89.3%,95.9%,96.8%,106%,109%,99.2%,109%,102%,103%,87.1%,100%,94.2%,88.4%,101%,96.1%,–,–,–
O=C1CCC/C=C\C[C@H]2C=CC(=O)/C2=C/C[C@H](C/C=C\CC(F)(F)F)O1,-5.57% (active),-28.9% (active),68.7%,-65.5% (active),-42.5% (active),-90.7% (active),-12.1% (active),-88.2% (active),-28.6% (active),-20.9% (active),-6.43% (active),-93% (active),-84.8% (active),16%,-75.2% (active),-5.64% (active),-0.696% (active),-33.6% (active),–,-17.7% (active)
CCC1CCc2nc3sc(C(=O)Nc4cccc(C)c4)c(N)c3cc2C1 (centres undefined),43.7%,47.6%,71.2%,66.6%,66.7%,54.5%,49.2%,72.7%,69.7%,54.6%,90.8%,83.6%,87%,78.1%,45.4%,47.7%,52.6%,78.3%,–,–
O=C1NC(Cc2c[nH]c3ccccc23)C(=O)N1Cc1ccc(Cl)cc1 (centres undefined),99.6%,105%,90.1%,94.1%,90.5%,95%,86.1%,89.1%,109%,66.3%,99.7%,–,95%,86.9%,78.9%,70.1%,85.4%,135%,–,103%
COc1cc2nc(N3CCC[C@@H](NC4=CC(=O)c5ccccc5C4=O)C3)nc(N)c2cc1OC,-67.2% (active),-59.8% (active),-92.3% (active),-89.3% (active),23%,94%,87.8%,-65.3% (active),109%,109%,95.9%,46%,72%,64.9%,107%,-20.9% (active),-37.1% (active),-49.3% (active),–,–
COC1=CC(c2ccc[nH]2)=N/C1=C\c1[nH]c(C)c(C(=O)CCCCC(=O)Oc2ccc3c(c2)CCC2C3CC[C@]3(C)[C@@H](O)CC[C@@H]23)c1C (some centres undefined),37.1%,38.7%,62.7%,52.6%,42.9%,47.8%,57.9%,1.7% (active),81.3%,–,58.8%,–,62.9%,25.7%,38.5%,17.2%,22.8%,96.7%,–,–
CCCCCCCCCCn1cc[n+](C)c1,82%,12.3%,-10.6% (active),21.7%,6.6% (active),-33.1% (active),31.1%,23.9%,34.9%,–,19.4%,65.7%,–,28.8%,12.4%,111%,78.6%,-1.53% (active),–,–
COc1ccc(/C=c2\sc3n(c2=O)C2C(NN=3)N(C)C(=O)N2C)cc1 (centres undefined),28.5%,8.76% (active),-20.5% (active),29.3%,25.4%,6.02% (active),41.9%,44.3%,54.7%,–,42.3%,46.4%,45%,31.5%,-21.3% (active),–,26.5%,54.8%,–,56.7%
Cc1c(C(=O)NCc2ccccc2)[n+](=O)c2cc(F)ccc2n1[O-],111%,94.4%,76.7%,102%,81.9%,86.7%,104%,97.4%,91.3%,40.8%,103%,–,102%,–,101%,52.5%,130%,138%,–,114%
CC/C=C\C[C@H]1C/C=C2/C(=O)C(Cl)=C[C@@H]2C/C=C\CCCC(=O)O1,-90.8% (active),-55.6% (active),-19.9% (active),-79.2% (active),-69.9% (active),-62.6% (active),-53.1% (active),-91.4% (active),-43% (active),-44.1% (active),-1.11% (active),-93.8% (active),-64.6% (active),2.64% (active),-68.3% (active),-19.1% (active),-9.42% (active),-55.3% (active),–,-82% (active)
CCSc1nnc(NC(=O)COc2ccc(Cl)cc2C)s1,102%,115%,110%,99.4%,104%,97.3%,98.7%,93.8%,114%,48.6%,101%,46.2%,96.5%,85.8%,109%,99.1%,95.6%,116%,–,102%
O=C(c1ccccc1)C(Cl)C(Cl)c1ccccc1 (centres undefined),-7.84% (active),20.4%,70.7%,78%,83%,88.8%,0.557% (active),-64.9% (active),67.3%,96.3%,-13.9% (active),–,-71.5% (active),38%,103%,5.75% (active),25.9%,-8.89% (active),–,79%
